In all, about 33,000 sequences were measured (“E-score (-0.5 to 0.5)”: median about -0.0059, highest 2% from about 0.26 on). Only a selection was taken, and the highest values are over-represented in it overall.
Each sequence was assayed against T1, Cin5 (UniProt P40917) (assay: PBM E-score (8-mer binding enrichment) (E-score (-0.5 to 0.5)); higher = stronger / more preferred TF binding). Conditions: protein concentration: 100 nM; construct: GST-full length.
T1 sequence: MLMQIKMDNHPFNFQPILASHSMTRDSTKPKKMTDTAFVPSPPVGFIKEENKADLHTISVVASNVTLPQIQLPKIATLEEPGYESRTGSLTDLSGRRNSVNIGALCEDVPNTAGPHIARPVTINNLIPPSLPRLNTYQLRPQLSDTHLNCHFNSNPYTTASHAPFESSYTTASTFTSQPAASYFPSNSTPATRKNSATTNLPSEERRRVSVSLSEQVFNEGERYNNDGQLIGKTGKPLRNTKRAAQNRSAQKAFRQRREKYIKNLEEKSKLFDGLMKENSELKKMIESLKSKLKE
How it was run: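 Each ungapped eight-base word and its reverse complement, pooled, received an E-score from the Universal PBM Analysis Suite. Underlying scans, normalised with masliner, recorded fluorescent anti-GST bound to GST-tagged yeast transcription factors. These were applied at about 100-200 nM to universal all-10-mer Agilent arrays double-stranded by primer extension.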
ATACATAG was tested, and the “PBM E-score” value was 0.159. ACCCCGGA was tested, and the “PBM E-score” value was -0.00022. With AATTAATG the “PBM E-score” value was 0.221. For AAGCCTGG, the “PBM E-score” value was -0.072. AATAGAAT was tested, and the “PBM E-score” value was 0.106. AAGACCCG was tested, and the “PBM E-score” value was -0.133. In the case of CATTTTAG, the “PBM E-score” value is reported as 0.137. GAATAAAA was tested, and the “PBM E-score” value was 0.0288. With AAATCCAG the “PBM E-score” value was 0.13. In the case of ATTAGGGC, the “PBM E-score” value is reported as -0.0867. For CCTCACAG, the “PBM E-score” value was 0.0094. With CTTTGCGC the “PBM E-score” value was 0.123. In the case of CTGTAATA, the “PBM E-score” value is reported as 0.105. In the case of ACTACATA, the “PBM E-score” value is reported as 0.207. With AGGAAATA the “PBM E-score” value was 0.164. AGCTTATA was tested, and the “PBM E-score” value was 0.191. With CCGTCGCC the “PBM E-score” value was -0.0908. With ACATCATC the “PBM E-score” value was 0.344. In the case of GGGGTTAA, the “PBM E-score” value is reported as -0.0418. With GTATCAGA the “PBM E-score” value was -0.0398. TGATTAAA was tested, and the “PBM E-score” value was 0.0915. With GCATTAAA the “PBM E-score” value was 0.0586. With ACTTTACG the “PBM E-score” value was 0.119. GTTAGGTA was tested, and the “PBM E-score” value was 0.242. CAACCGCG was tested, and the “PBM E-score” value was 0.269. With GATAGCAA the “PBM E-score” value was 0.279. With GTTGATTA the “PBM E-score” value was 0.268. In the case of GCGGATCC, the “PBM E-score” value is reported as -0.0308. In the case of ACAGTAGG, the “PBM E-score” value is reported as -0.00703. In the case of CAATCCTC, the “PBM E-score” value is reported as -0.129. AAAGCGTC was tested, and the “PBM E-score” value was -0.113. For AAAGACGA, the “PBM E-score” value was 0.036. AAGCTTGC was tested, and the “PBM E-score” value was -0.0817. For CTTATCTA, the “PBM E-score” value was 0.276. CATAGTAC was tested, and the “PBM E-score” value was 0.0648. For CCTCGCCC, the “PBM E-score” value was 0.0221. GCGATTAC was tested, and the “PBM E-score” value was 0.264. ATCACATA was tested, and the “PBM E-score” value was 0.291. In the case of ATTATCAG, the “PBM E-score” value is reported as 0.119. ACGCTAAC was tested, and the “PBM E-score” value was 0.0232. With GACTAGAC the “PBM E-score” value was -0.179. For ATTAATAA, the “PBM E-score” value was 0.336. In the case of ATTATCCG, the “PBM E-score” value is reported as 0.289. With AGCAGAGA the “PBM E-score” value was 0.0498. With CCTTCTGC the “PBM E-score” value was -0.126. In the case of GCCTATTA, the “PBM E-score” value is reported as 0.177. For CTACCCGA, the “PBM E-score” value was -0.0656. For AGGCTTAT, the “PBM E-score” value was 0.152. In the case of AAGTACTG, the “PBM E-score” value is reported as -0.0282. For TGACTTAA, the “PBM E-score” value was 0.268. In the case of GTAGAACA, the “PBM E-score” value is reported as -0.165. In the case of AGCTTCCT, the “PBM E-score” value is reported as 0.00798. In the case of AAGAGTCA, the “PBM E-score” value is reported as -0.12. With CTCCACAC the “PBM E-score” value was -0.0294. For AGAAGGAC, the “PBM E-score” value was -0.211. CCCTGCAA was tested, and the “PBM E-score” value was -0.132. In the case of GTTACATA, the “PBM E-score” value is reported as 0.266. AGCTGTTC was tested, and the “PBM E-score” value was -0.0725. With CGCGCCGA the “PBM E-score” value was -0.124. For ATGTGCGA, the “PBM E-score” value was -0.106. For AGTAGCCG, the “PBM E-score” value was 0.0345. For ATTACTTA, the “PBM E-score” value was 0.411. With ATATGAAC the “PBM E-score” value was 0.132. In the case of ATCTGGCC, the “PBM E-score” value is reported as -0.108. In the case of AACAATTG, the “PBM E-score” value is reported as 0.0983. In the case of CCTGCGAG, the “PBM E-score” value is reported as -0.0365. For GCACTCGA, the “PBM E-score” value was 0.0449. With ATTATGTC the “PBM E-score” value was 0.27. ATGTAATC was tested, and the “PBM E-score” value was 0.383. For AAGCACAT, the “PBM E-score” value was 0.206. For ACTATATC, the “PBM E-score” value was 0.214. In the case of AACAAGTA, the “PBM E-score” value is reported as 0.0249. For TTAGATAA, the “PBM E-score” value was 0.32. With ATTATTCA the “PBM E-score” value was 0.262. With CCCGTTTA the “PBM E-score” value was 0.069. With AGGGGTGC the “PBM E-score” value was -0.088. In the case of GCCTGATA, the “PBM E-score” value is reported as -0.0274. With TCGATGCA the “PBM E-score” value was 0.152. In the case of AGCCAGTA, the “PBM E-score” value is reported as -0.0197. AGATGTAA was tested, and the “PBM E-score” value was 0.169. With CGAACAAA the “PBM E-score” value was 0.272. For ACCAATTG, the “PBM E-score” value was -0.0132. In the case of TATAGCCA, the “PBM E-score” value is reported as 0.111. CAGCTATC was tested, and the “PBM E-score” value was -0.0573. GGAAGATA was tested, and the “PBM E-score” value was 0.13. In the case of AAATATTT, the “PBM E-score” value is reported as 0.141. With ATATACTC the “PBM E-score” value was 0.209. ATGACTAA was tested, and the “PBM E-score” value was 0.235. For TCGATTAA, the “PBM E-score” value was 0.267. ATTATGCG was tested, and the “PBM E-score” value was 0.338. In the case of AACTGGGA, the “PBM E-score” value is reported as -0.0428. In the case of GTGTTGTA, the “PBM E-score” value is reported as 0.0125. With ATCATAAT the “PBM E-score” value was 0.327. CCTAATAA was tested, and the “PBM E-score” value was 0.0783. In the case of AAGTCTAA, the “PBM E-score” value is reported as -0.0864. GTGTGTCA was tested, and the “PBM E-score” value was 0.0629. With GTACCGGA the “PBM E-score” value was -0.00967. With CCATTACA the “PBM E-score” value was 0.223. For CCAATAGA, the “PBM E-score” value was -0.01. With CGACATCA the “PBM E-score” value was 0.137. In the case of GAGCTCCA, the “PBM E-score” value is reported as -0.092. AAGAGTTA was tested, and the “PBM E-score” value was -0.0309. CCTCACGC was tested, and the “PBM E-score” value was 0.0561. In the case of ATTTTCCC, the “PBM E-score” value is reported as 0.0377. CAACCCGG was tested, and the “PBM E-score” value was -0.222. For AATTAATT, the “PBM E-score” value was 0.0929. AAATGTAA was tested, and the “PBM E-score” value was 0.14. For CTATAACA, the “PBM E-score” value was -0.122. CCCTGGTA was tested, and the “PBM E-score” value was -0.196. In the case of GGCTCTAA, the “PBM E-score” value is reported as 0.0226. AATTAGAC was tested, and the “PBM E-score” value was 0.0847. GAACTGGA was tested, and the “PBM E-score” value was 0.158. For AAACGCTG, the “PBM E-score” value was -0.139. In the case of ACTAATCA, the “PBM E-score” value is reported as 0.264. TCCTCGAA was tested, and the “PBM E-score” value was 0.043. For GCTTGAAA, the “PBM E-score” value was 0.0153. For ATTTAGTA, the “PBM E-score” value was 0.303. With ACTTCTTG the “PBM E-score” value was -0.0532. With ATGATGTA the “PBM E-score” value was 0.305. With GTATAACA the “PBM E-score” value was 0.126. With AAAATTAA the “PBM E-score” value was 0.105. For AGCTGCTA, the “PBM E-score” value was -0.0218. With TGTATTAA the “PBM E-score” value was 0.202. AACCCAGA was tested, and the “PBM E-score” value was -0.0895. With TCACCTAA the “PBM E-score” value was 0.142. For GAACAGGA, the “PBM E-score” value was -0.126. In the case of CATGTAAG, the “PBM E-score” value is reported as 0.13. ATGTTGTA was tested, and the “PBM E-score” value was 0.263. With TAATGGAA the “PBM E-score” value was 0.281. For AGTATTCC, the “PBM E-score” value was 0.225. With ATGCTTCG the “PBM E-score” value was -0.0239. In the case of ACCACGCG, the “PBM E-score” value is reported as -0.0218. For CCGATTAA, the “PBM E-score” value was 0.117. With AGGGTGTC the “PBM E-score” value was -0.136. In the case of AATACATA, the “PBM E-score” value is reported as 0.278. In the case of ACACCTCG, the “PBM E-score” value is reported as 0.0498. In the case of CTATCTCA, the “PBM E-score” value is reported as -0.00021. For AACGCCAA, the “PBM E-score” value was -0.0074. For CCGGGGCC, the “PBM E-score” value was -0.242. With CAAAGTCA the “PBM E-score” value was 0.107. With AATAATCC the “PBM E-score” value was 0.0532. With AAAATCCT the “PBM E-score” value was -0.223. For AAGGGCGA, the “PBM E-score” value was -0.241. For ATTTCTCG, the “PBM E-score” value was 0.313. For AACTCGGC, the “PBM E-score” value was 0.121. In the case of CCCTCAGG, the “PBM E-score” value is reported as -0.164. For ATATACAC, the “PBM E-score” value was 0.134. In the case of CTGATTTC, the “PBM E-score” value is reported as -0.00928. With CATATTAG the “PBM E-score” value was 0.16. With ATTTTGTA the “PBM E-score” value was 0.286. AGTAGATA was tested, and the “PBM E-score” value was 0.306. With ATATCGAA the “PBM E-score” value was 0.221. In the case of GCAATGCA, the “PBM E-score” value is reported as -0.053. AACGCGAG was tested, and the “PBM E-score” value was 0.0992. For GCATTCGC, the “PBM E-score” value was -0.157. AACGATCG was tested, and the “PBM E-score” value was 0.0832. With ACATAATC the “PBM E-score” value was 0.445. For CTAAATTA, the “PBM E-score” value was 0.258. In the case of GATACAAA, the “PBM E-score” value is reported as 0.173. For AAATTCCA, the “PBM E-score” value was 0.295. CGGAGCTC was tested, and the “PBM E-score” value was -0.269. In the case of ACAGCTTG, the “PBM E-score” value is reported as 0.11. With AATGTAAA the “PBM E-score” value was 0.19. For AACCCGAT, the “PBM E-score” value was 0.258. In the case of ACTAATTC, the “PBM E-score” value is reported as 0.204. GGGTAATA was tested, and the “PBM E-score” value was 0.122. In the case of TATAATAA, the “PBM E-score” value is reported as 0.241. For TAATACGA, the “PBM E-score” value was 0.12. With TAATGTAA the “PBM E-score” value was 0.33. For AGATTAAT, the “PBM E-score” value was 0.218. For ATAATCAC, the “PBM E-score” value was 0.233. For ATTAAATG, the “PBM E-score” value was 0.245. In the case of GTGATGAA, the “PBM E-score” value is reported as 0.0186.
